This excerpt belongs to a sample that is enriched for hits.
Shiga toxin inh: Shiga toxin inhibition; actives 9.2% (n = 290,000); inhibition, % at 38.7 µM; Vero cells, Shiga toxin protein synthesis inhibition reporter; AID 2315; in the data active = inhibition mostly above about 28%, no sharp cut-off; inactive = mostly below about 43%; note: 0% is about no effect
Vaccinia mCherry: vaccinia inhibition (mCherry reporter); Vaccinia virus mCherry reporter infection, fluorescence; actives 0.63% (n = 310,000); AID 720579; Potency, µM (titrated, usually from 36.5 µM), without a hit: at the top dose activity change, negative = inhibition, actives largely listed as inhibitors; calls by dose curve; tested in A549 cells; note: potency is the fitted concentration of half-maximal effect; % is set by controls: 0 for no effect and ±100 for the full control effect; nearly all actives have a fitted effect of over 35% in size
CHX counter: affects cycloheximide protein synthesis inhibition readout, counter-screen | cell reporter, cycloheximide protein synthesis inhibition counterscreen | max response, % | actives 12% (n = 300,000) | AID 2314; in the data active = max response mostly above about 13%, no sharp cut-off; inactive = mostly below about 14%; note: read at 38.3 µM for the half of the compounds with a filed dose; 0% is about no effect
Marburg entry inh: blocks Marburg virus binding to or entry into cells | Marburg virus pseudotyped entry inhibition, cell reporter | Potency, µM (top dose mostly 37.8 µM), for inactives: top-dose activity change, negative = inhibition, most hits filed as inhibitors | actives 1.8% (n = 300,000) | AID 540276; calls by dose curve; tested in HEK293 cells; note: potency is the fitted concentration of half-maximal effect; % is set by controls: 0 for no effect and ±100 for the full control effect
LASV entry inh: blocks Lassa virus binding to or entry into cells; actives 1.2% (n = 300,000); Potency, µM (titrated, usually from 37.9 µM), for inactives: top-dose activity change, negative = inhibition, hits mostly inhibitors; AID 540256; Lassa virus pseudotype entry inhibition, cell reporter; calls by dose curve; tested in HEK293 cells; note: potency is the fitted concentration of half-maximal effect; % is set by controls: 0 for no effect and ±100 for the full control effect; nearly all actives have a fitted effect of over 50% in size
VACV Venus inh: vaccinia inhibition (Venus reporter); actives 0.46% (n = 330,000); Potency, µM (doses to about 36.5 µM), without a hit: top-dose activity change, negative = inhibition, usual class: inhibitors; Vaccinia virus Venus reporter expression, fluorescence; calls by dose curve; tested in A549 cells; note: potency is the fitted concentration of half-maximal effect; % is set by controls: 0 for no effect and ±100 for the full control effect; nearly all actives have a fitted effect of over 30% in size
* = called active by the depositor; i = inactive; ? = inconclusive; . = no result shown; + = active, no number; [ ] = dose if it differs, or a comment.

SMILES	Shiga toxin inh	Vaccinia mCherry	CHX counter	Marburg entry inh	LASV entry inh	VACV Venus inh
C=CC(=O)Nc1cccc(Oc2cc(Cl)nc3[nH]ccc23)c1	.	?	.	.	.	1.6µM*
Oc1ccc2ccccc2c1C=Nc1cc(C(F)(F)F)ccc1N1CCCC1	51*	.	14	-23%	-12%	-17%
O=C(Cn1nnc2ccccc21)C1CC1	-8	.	-2	7%	8%	-7%
Cc1c(NC(=O)c2ccc(COc3ccc4ccccc4c3)o2)c(=O)n(-c2ccccc2)n1C	91*	-9%	31*	?	10%	-24%
O=C(CSc1ccc2c(c1)OCCO2)NCc1ccccc1	35	.	18	5%	2%	.
N/C(=N\OC(=O)CCCCCN1C(=O)c2ccccc2C1=O)c1ccccn1	2	i	-2	25%	26%	-13%
Cc1[nH]n(C2=NCCS2)c(=O)c1N=Nc1ccccc1	7	i	9	10%[46.1 µM]	0%	-9%
CCc1ccc(N2C(=O)C3C4C=CC(CC4)C3C2=O)cc1 (stereo not given)	48*	.	12	.	.	.
CN(C)S(=O)(=O)c1cccc(C(=O)Nc2ccccc2)c1	42	0%	15	2%[46.1 µM]	-3%	-6%
CC(C)(C)/C(O)=C/c1nc2ccccc2[nH]c1=O	11	i	6	13%	-3%	-17%
CCOc1cc(/C=N/NC(=O)c2ccc(CN3CCOCC3)cc2)ccc1OC	-10	i	2	?	2%	-15%
O=C(Nc1ccccc1)N1CCCC(CNS(=O)(=O)Cc2ccccc2)C1 (stereo not given)	10	-11%	13*	12%[46.1 µM]	.	-1%
CCCCN(C)C(=O)c1nc2ccccn2c1CN1CCC[C@H]1C(=O)OC	-2	-14%	-3	-37%[46.1 µM]	-13%	1%
N#Cc1ccc(Nc2nc(-c3ccc(O)cc3O)cs2)cc1C(F)(F)F	.	?	.	.	.	11µM*
Cc1ccc(SCC(=O)Nc2ccc(N3CCOCC3)cc2)cc1	-1	.	-1	.	.	.
O=C(NC1C(=O)NNC1c1ccccc1)c1ccc(F)cc1 (stereo not given)	88*	-11%	29*	3%	-3%	3%
Cc1cc(C(=O)COC(=O)C2=COCCO2)c(C)n1-c1cccc(F)c1	.	-2%	.	?	?	-17%
CCOC(=O)c1ccc(Nc2ccc([N+](=O)[O-])cn2)cc1	+	-13%	31*	?	9%	2%
Cc1cccc(C(=O)Nc2cc(NC(=O)c3cccs3)ccc2C)c1	14	-14%	6	-29%	-4%	-23%
Cn1nnnc1Sc1ncnc2scc(-c3ccccc3)c12	4	?	2	7.1µM*	?	?
CCOC(=O)c1c(C)[nH]c(C(=O)N/N=C/c2ccc(Br)cc2)c1C	15	-27%	2	2.8µM*	?	?
COc1cc(C(=O)Nc2ccc3nc4n(c(=O)c3c2)CCCC4)ccc1Br	-4	.	18	.	.	.
c1ccc(Nc2c(-c3c[nH]c4ccccc34)nc3ccccn23)cc1	.	-3%	.	?	6%[46.1 µM]	-8%
Cc1ccccc1NC(=O)C1Cc2ccccc2CN1C(=O)c1ccco1 (stereo not given)	77*	-1%	45*	7%	27%	-7%
O=C(CSc1nccn1-c1ncc(C(F)(F)F)cc1Cl)c1ccc(Cl)cc1	+	i[1.46 µM]	47*	3%	?	-2%
O=C(O)c1ccc(Oc2ccc(C(F)(F)F)cn2)cc1	16	-3%	15*	?	14%	2%
Cc1[nH][nH]c(=O)c1C(c1ccc(-c2cccc(C(=O)O)c2)o1)c1c(C)[nH][nH]c1=O	74*	-1%	58*	-2%[46.1 µM]	7%[46.1 µM]	-8%
CC(C)Oc1ccc(C(=O)N(Cc2ccco2)Cc2cccs2)cc1	.	0%	.	-15%[46.1 µM]	?	-8%

From PubChem
